The record followed here is PubChem BioAssay.

For assay [1], the system named is Wnt5a (protein binding on small-molecule microarray). The assay can be described thus: small molecules binding Wnt5a protein – biophysical, small-molecule microarray, 635/667 nm fluorescence, primary screen (AID 1142).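 Further: fluorescence read at 667 nm with signal to noise per printed feature.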 Conditions: 635 nm fluorescence, higher = more signal.
A short description of assay [2]: ATP-based viability of Huh7 replicon cells – cell-based, CellTiter-Glo luminescence, basal, 48 h, cytotoxicity control for HCV replication inhibitor project, primary screen (AID 1143).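 Further: Huh7 hepatoma cells carrying a hepatitis C replication reporter with no stimulus; test concentration not given here.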 Conditions: higher = more signal, called active from +8 up or from −8 down. A general note: A replicon is a self-replicating genome or part of one, used to study replication in cells.

The nature of assay [3]: Pseudomonas biofilm growth suppression – PAO1 strain, BacTiter-Glo luminescence, LB-PBS, primary screen (AID 1144). The conditions noted are these: P. aeruginosa PAO1 biofilm, 12 h, higher = more signal.
Assay [4] in a line: basal CRE-LacZ reporter activity in PC12 – cell-based, unstimulated, primary screen (AID 1145). The conditions noted are these: no forskolin, luminescence, 4.5 h, higher = more signal, called active from +8 up or from −8 down.
A short description of assay [5]: forskolin-driven CRE-LacZ activity in PC12 – cell-based, CRE-LacZ reporter, forskolin-stimulated, primary screen (AID 1146).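 Further: PC12 cells with 6xCRE LacZ reporter stimulated by forskolin 10 µM; beta-galactosidase reporter signal reflecting CREB driven transcription.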 The conditions noted are these: luminescence, 4.5 h, higher = more signal, called active from +8 up or from −8 down.
Assay [6] concerns the target Streptavidin (Streptomyces avidinii) (UniProt P22629). The assay can be described thus: compounds binding control protein streptavidin – biophysical, small-molecule microarray, 635/667 nm fluorescence, artefact control for SMM compound annotation, primary screen (AID 1147).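 Further: signal reflects streptavidin binding to arrayed compounds as a control protein.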 Conditions: higher = more signal.
A short description of assay [7]: probe aInhba binding on compound microarray – biochemical, small-molecule microarray, 635/667 nm fluorescence, primary screen (AID 1148).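 Further: score merges 667nm spot fluorescence with signal-to-noise for antibody binding to printed compounds.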 The conditions noted are these: higher = more signal.
Assay [8] deals with Torsin-1A (Homo sapiens) (UniProt O14656). The assay can be described thus: TOR1A wild-type binding on microarray – cell lysate, small-molecule microarray, lysate, 635/667 nm, primary screen (AID 1149). The conditions noted are these: COS7 hTOR1A-WT lysate, 635 nm fluorescence, higher = more signal.
Sequence of Torsin-1A (Homo sapiens) (O14656 whole entry, looked up): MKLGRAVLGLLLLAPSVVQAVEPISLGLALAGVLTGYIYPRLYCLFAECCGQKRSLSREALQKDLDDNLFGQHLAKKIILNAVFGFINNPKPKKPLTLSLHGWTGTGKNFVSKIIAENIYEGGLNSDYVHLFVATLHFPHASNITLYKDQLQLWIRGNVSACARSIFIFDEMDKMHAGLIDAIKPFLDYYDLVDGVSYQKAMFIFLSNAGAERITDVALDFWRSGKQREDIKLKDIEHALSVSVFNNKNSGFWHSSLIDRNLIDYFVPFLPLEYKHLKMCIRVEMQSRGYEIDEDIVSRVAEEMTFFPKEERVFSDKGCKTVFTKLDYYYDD
For assay [9] the target is unchanged. The experiment in a line: torsin A mutant lysate binding on microarrays – cell lysate, small-molecule microarray, COS7 lysate, 635/667 nm fluorescence, primary screen (AID 1150).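 Further: score pools 667 nm emission and signal to noise measuring lysate protein binding.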 Conditions: COS7 hTOR1A mutant lysate, 635 nm fluorescence, higher = more signal.
The subject of assay [10] is Sonic hedgehog protein (Shh). The experiment in a line: Sonic hedgehog microarray binding compounds – biochemical, small-molecule microarray, 635/667 nm fluorescence, primary screen (AID 1151).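 Further: Shh protein binding to compounds spotted on small-molecule microarray slides; score combines spot fluorescence intensity with signal-to-noise across triplicate slides.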 Conditions: 635 nm fluorescence, higher = more signal.
A short description of assay [11]: optical density shifts of acrAB sulA E. coli – strain DRC41, OD650, 48 h, E. coli filamentation inducer project, primary screen (AID 1152).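 Further: E. coli MC1000 strain DRC41 lacking acrAB efflux pump and sulA.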 Conditions: higher = more signal, called active from +8 up or from −8 down.
Assay [12] in a line: probe aLefty1 binding on compound microarray – biochemical, small-molecule microarray, 635/667 nm fluorescence, primary screen (AID 1153).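 Further: score merges spot fluorescence with signal-to-noise ratio from the scanned slide images.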 Conditions: higher = more signal.
A short description of assay [13]: plasmodial surface anion channel blockers, osmotic lysis – cell-based, P. falciparum Indochina, OD700, 1 h, primary screen (AID 1154). The conditions noted are these: P. falciparum Indochina infected RBC osmotic lysis, higher = more signal, called active from +8 up or from −8 down.
Assay [14] in a line: plasmodial surface anion channel blockers, osmotic lysis – cell-based, P. falciparum Indochina, OD700, 2 h, primary screen (AID 1155).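 Further: lysis reports solute entry through the parasite surface anion channel PSAC.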 The conditions noted are these: P. falciparum Indochina infected erythrocytes, higher = more signal, called active from +8 up or from −8 down.
Assay [15] is described as follows: changes in parasitized red cell lysis, either direction – P. falciparum Indochina, OD700, 3 h, PSAC antagonist project, primary screen (AID 1156). Conditions: P. falciparum-infected erythrocytes, osmotic lysis, higher = more signal, called active from +8 up or from −8 down.
Assay [16] can be described thus: plasmodial surface anion channel blockers, osmotic lysis – cell-based, P. falciparum Indochina, OD700, 18 h, primary screen (AID 1157). Conditions: P. falciparum Indochina infected erythrocytes, osmotic lysis OD700, 18 h; higher = more signal, called active from +8 up or from −8 down.
Assay [17] is described as follows: S6 kinase pathway phospho-S6 level changes – cell-based, A549, cytoblot, luminescence, serum-stimulated, primary screen (AID 1158).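 Further: serum-stimulated A549 lung adenocarcinoma cells; signal is phosphorylated S6 detected by cytoblot immunostaining with HRP secondary.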 The conditions noted are these: 5 h, higher = more signal.
In assay [18] the target is NADPH oxidase 2 (Homo sapiens) (UniProt P04839). The experiment in a line: compounds shifting NOX2 Amplex Red fluorescence – cell-based, HEK293-NOX2, PMA-stimulated, NOX inhibitor project, primary screen (AID 1159). Further: test concentration not given here. Conditions: 45 min, higher = more signal, called active from +8 up or from −8 down.
Sequence of NADPH oxidase 2 (Homo sapiens) (P04839 whole entry, looked up): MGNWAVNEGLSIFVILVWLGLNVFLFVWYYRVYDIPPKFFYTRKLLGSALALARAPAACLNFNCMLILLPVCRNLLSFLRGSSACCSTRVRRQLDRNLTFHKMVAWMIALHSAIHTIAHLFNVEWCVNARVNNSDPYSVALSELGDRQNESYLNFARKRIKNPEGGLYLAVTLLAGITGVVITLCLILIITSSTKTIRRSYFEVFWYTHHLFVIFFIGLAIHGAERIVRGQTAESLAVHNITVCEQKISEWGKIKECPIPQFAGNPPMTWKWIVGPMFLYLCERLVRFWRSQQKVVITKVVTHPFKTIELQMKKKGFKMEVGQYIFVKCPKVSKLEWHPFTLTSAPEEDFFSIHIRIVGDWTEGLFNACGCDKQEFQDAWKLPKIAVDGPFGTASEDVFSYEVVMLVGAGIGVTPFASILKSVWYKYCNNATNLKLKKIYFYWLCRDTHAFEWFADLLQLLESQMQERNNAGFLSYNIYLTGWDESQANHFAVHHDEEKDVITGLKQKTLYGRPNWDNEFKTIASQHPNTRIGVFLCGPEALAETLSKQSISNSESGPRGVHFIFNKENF
In assay [19] the target is NADPH oxidase 4 (Homo sapiens) (UniProt Q9NPH5). The experiment in a line: compounds shifting NOX4 Amplex Red fluorescence – cell-based, HEK293-NOX4, tetracycline-induced, NOX inhibitor project, primary screen (AID 1160). The conditions noted are these: HEK293-NOX4, Amplex Red H2O2 fluorescence, 45 min; higher = more signal, called active from +8 up or from −8 down.
Sequence of NADPH oxidase 4 (Homo sapiens) (Q9NPH5 whole entry, looked up): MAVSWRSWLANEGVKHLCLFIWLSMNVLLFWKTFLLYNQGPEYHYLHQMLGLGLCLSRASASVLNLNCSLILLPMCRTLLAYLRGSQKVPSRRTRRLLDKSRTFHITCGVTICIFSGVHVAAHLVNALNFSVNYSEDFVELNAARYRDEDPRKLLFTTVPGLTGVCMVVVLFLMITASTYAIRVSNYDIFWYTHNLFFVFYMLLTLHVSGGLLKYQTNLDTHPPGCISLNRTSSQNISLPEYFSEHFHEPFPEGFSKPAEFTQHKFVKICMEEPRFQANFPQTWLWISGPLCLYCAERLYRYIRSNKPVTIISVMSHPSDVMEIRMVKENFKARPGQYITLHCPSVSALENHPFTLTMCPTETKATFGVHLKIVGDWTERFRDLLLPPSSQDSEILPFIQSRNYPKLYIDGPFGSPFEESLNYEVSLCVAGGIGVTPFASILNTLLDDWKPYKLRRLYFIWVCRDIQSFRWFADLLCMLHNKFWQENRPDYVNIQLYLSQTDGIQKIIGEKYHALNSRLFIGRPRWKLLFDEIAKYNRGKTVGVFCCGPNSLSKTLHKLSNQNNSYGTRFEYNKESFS
The target in assay [20] is NADPH oxidase 5 (Homo sapiens) (UniProt Q96PH1). The assay can be described thus: compounds shifting NOX5 Amplex Red fluorescence – cell-based, HEK293-NOX5, NOX inhibitor project, primary screen (AID 1161). The conditions noted are these: HEK293-NOX5, ionomycin, 45 min, higher = more signal.
Sequence of NADPH oxidase 5 (Homo sapiens) (Q96PH1 whole entry, looked up): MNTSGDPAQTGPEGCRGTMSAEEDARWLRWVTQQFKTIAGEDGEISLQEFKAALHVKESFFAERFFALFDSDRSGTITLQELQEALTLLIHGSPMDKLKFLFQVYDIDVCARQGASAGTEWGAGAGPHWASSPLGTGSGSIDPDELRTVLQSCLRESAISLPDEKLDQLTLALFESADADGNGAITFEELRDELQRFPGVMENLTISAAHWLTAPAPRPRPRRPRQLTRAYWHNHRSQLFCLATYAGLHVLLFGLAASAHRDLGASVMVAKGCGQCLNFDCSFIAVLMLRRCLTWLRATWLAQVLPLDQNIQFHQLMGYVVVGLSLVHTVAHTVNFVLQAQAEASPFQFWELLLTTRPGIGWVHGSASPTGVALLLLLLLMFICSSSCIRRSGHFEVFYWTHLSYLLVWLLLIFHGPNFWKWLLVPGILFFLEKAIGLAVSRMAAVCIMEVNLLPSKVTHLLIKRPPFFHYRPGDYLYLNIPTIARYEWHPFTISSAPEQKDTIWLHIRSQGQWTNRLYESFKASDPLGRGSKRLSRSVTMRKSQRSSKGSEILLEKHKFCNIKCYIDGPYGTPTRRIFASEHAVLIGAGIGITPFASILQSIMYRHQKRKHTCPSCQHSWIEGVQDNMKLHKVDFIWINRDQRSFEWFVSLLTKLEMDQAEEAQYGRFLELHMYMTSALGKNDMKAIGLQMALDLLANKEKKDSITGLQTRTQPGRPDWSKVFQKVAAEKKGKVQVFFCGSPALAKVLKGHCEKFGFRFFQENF

Structures are written as SMILES. Activity calls are given as the source filed them. Unless noted, how the calls were made is not given here.

Sequence of Streptavidin (Streptomyces avidinii) (P22629 whole entry, looked up): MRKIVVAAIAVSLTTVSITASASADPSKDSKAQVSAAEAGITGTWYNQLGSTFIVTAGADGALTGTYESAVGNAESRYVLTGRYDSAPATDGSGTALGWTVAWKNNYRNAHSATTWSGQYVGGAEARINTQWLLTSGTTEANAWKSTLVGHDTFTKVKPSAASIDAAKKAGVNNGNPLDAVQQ

For `O=C1C[C@@](C(=O)NC2CC2)(c2ccc([N+](=O)[O-])cc2)[C@@H](c2ccc(CO)cc2I)N1C1CCCCC1`, the composite z-score amounted to 0.693 in [1]; 1.38 in [6]; 0.0785 in assay [7]; 0.207 in assay [8]; 0.461 in assay [9]; 2.09 in assay [10]. In [12], this molecule returned a composite z-score of -0.034. Also, the z-score in assay [2] is -3.54 (inactive); in assay [3] it was -0.691 (inactive); in assay [4] it was 0.495 (inactive); in [5], 0.714 (inactive); in assay [11] it was -0.178 (inactive); in assay [13], 16.5 (active). The z-score in assay [14] was 2.28 (inactive); in assay [15] it was 3.03 (inactive); in [16], 0.797 (inactive); in assay [17], -0.552; in assay [18], 1.37 (inactive); in assay [19], 0.666 (inactive). In addition, in assay [20], the z-score is 2.04.

Turning to `COc1cc(Br)cc(C(O)C2C=CC3C(=O)N(C)C(=O)C3N2N2CCCCC2)c1OC` (stereo not given), the composite z-score was -0.274 in [1]; -0.39 in [6]; -0.016 in assay [7]; 0.167 in [8]; 0.0369 in [9]; -1.49 in assay [10]. In assay [12], this molecule displayed a composite z-score of 0.152. Moreover, the z-score in [2] was 0.4 (inactive); in assay [3] it was -0.311 (inactive); in assay [4] it was 0.822 (inactive); in [5], 0.641 (inactive); in assay [11], -1.8 (inactive); in [13], 0.712 (inactive). Also, the z-score in assay [14] is 1.27 (inactive); in [15], 0.126 (inactive); in assay [16], 1.17 (inactive); in assay [17], -1.45; in [18] it was 0.524 (inactive); in [19], -3.5 (inactive). The z-score in assay [20] is -0.637.

For the molecule `CCCC[C@@H]1C[C@H]1[C@@H](NC(=O)C(C)(C)C)c1ccc(C(F)(F)F)cc1`, the composite z-score in [1] is -0.96; in [6] it was 0.0267; in assay [7] it was -0.0405; in assay [8], -0.49; in assay [9], -0.869; in assay [10] it was -1.7. This molecule also returned a composite z-score in assay [12] of 0.718. Also, the z-score in assay [2] is -4.27 (inactive); in assay [3] it was 0.0317 (inactive); in assay [4], 0.201 (inactive); in assay [5], 1.44 (inactive); in assay [11], -2.06 (inactive); in [13], 5.74 (inactive). The z-score in [14] is 0.367 (inactive); in assay [15], 1.01 (inactive); in assay [16], -1.37 (inactive); in assay [17] it was 2.6; in [18], -4.58 (inactive); in [19], -4.44 (inactive). For the same molecule, the z-score in [20] was -5.62.

As for `CO[C@H]1O[C@H](CO)[C@@H](OC(=O)Nc2ccc(C(F)(F)F)cc2)[C@H](OC(=O)Nc2ccc3c(c2)OCO3)[C@@H]1OC(=O)Nc1ccc2c(c1)OCO2`, the composite z-score in [1] was 0.246; in assay [6], 0.273; in [7] it was -0.157; in assay [8], 1.81; in assay [9] it was 1.23; in [10], 0.57. In addition, the composite z-score in [12] is 0.199. In addition, the z-score is -4.31 (inactive) in [2]; 0.999 (inactive) in assay [3]; 0.652 (inactive) in assay [4]; -1.93 (inactive) in assay [5]; -0.112 (inactive) in assay [11]; 25.8 (active) in assay [13]. For the same molecule, the z-score in assay [14] is 15.3 (active); in [15], 3.6 (inactive); in [16], 1.77 (inactive); in [17] it was -0.176; in [18] it was -0.794 (inactive); in assay [19], -0.393 (inactive). In addition, the z-score in [20] was -0.486.

Consider `COc1ccc([Si](C)(C)[C@@H]2[C@@H](CCO)O[C@]3(C(=O)N(Cc4ccc(N(C=O)c5ccccc5)cc4)c4ccccc43)[C@H]2C)cc1`, for which the composite z-score came to 0.0862 in [1]; 0.426 in [6]; 0.106 in assay [7]; 0.164 in [8]; 0.469 in [9]; 0.868 in assay [10]. Also, in assay [12], the composite z-score is -0.06. Moreover, the z-score is -6.2 (inactive) in [2]; 0.00917 (inactive) in assay [3]; 4.55 (inactive) in [4]; 1.03 (inactive) in [5]; -0.482 (inactive) in [11]; 4.33 (inactive) in assay [13]. Besides, the z-score was 2.33 (inactive) in [14]; 0.287 (inactive) in [15]; 1.7 (inactive) in [16]; 0.257 in assay [17]; 1.07 (inactive) in assay [18]; 1.52 (inactive) in [19]. Also, the z-score in assay [20] is 2.89.

As for `COC(=O)[C@@]1(Cc2ccc(F)cc2)[C@H]2c3cc(C(=O)N(C)C)n(Cc4ccc(Cl)c(C(F)(F)F)c4)c3C[C@H]2CN1C(=O)c1ccccc1`, the composite z-score is 0.156 in assay [1]; 2.37 in assay [6]; 0.588 in assay [7]; 0.146 in assay [8]; 0.751 in [9]; -0.823 in assay [10]. The same molecule had a composite z-score in assay [12] of 1.54. Moreover, the z-score is -2.95 (inactive) in assay [2]; 0.44 (inactive) in assay [3]; 1.34 (inactive) in [4]; 0.778 (inactive) in assay [5]; -1.91 (inactive) in assay [11]; 7.17 (inactive) in [13]. In addition, the z-score was 2.13 (inactive) in assay [14]; 0.512 (inactive) in assay [15]; 1.72 (inactive) in assay [16]; -0.186 in [17]; 0.23 (inactive) in assay [18]; -1.2 (inactive) in assay [19]. In addition, the z-score in assay [20] came to 0.627.

In the case of `CC1(C)[C@@H]2CC(C(O)C3C=CC4C(=O)N(Cc5ccccc5)C(=O)C4N3n3cnnc3)=C[C@H]1C2` (stereo not given in full), the composite z-score in assay [1] was 0.253; in assay [6] it was 0.512; in [7] it was -0.0375; in assay [8], 1.49; in assay [9] it was 1.33; in assay [10] it was 0.414. For the same molecule, the composite z-score in [12] stood at 0.0451. Besides, the z-score is -0.346 (inactive) in assay [2]; 0.132 (inactive) in assay [3]; -0.126 (inactive) in assay [4]; 0.34 (inactive) in assay [5]; -0.316 (inactive) in [11]; 1.31 (inactive) in [13]. In addition, the z-score is 1.24 (inactive) in assay [14]; 0.313 (inactive) in assay [15]; 0.927 (inactive) in [16]; -0.688 in [17]; -0.14 (inactive) in assay [18]; 0.741 (inactive) in assay [19]. The z-score in assay [20] is 0.273.

As for `C=C[C@H](CO[Si](CC)(CC)CC)N(Cc1ccc(OC(C)=O)c(OC)c1)S(=O)(=O)c1ccc(Br)cc1`, the composite z-score in assay [1] stood at 0.157; in assay [6], 1.61; in [7] it was 0.403; in assay [8] it was 0.837; in [9], 0.671; in assay [10], 1.15. In addition, in assay [12], the composite z-score was 0.698. The z-score in assay [2] was -4.96 (inactive); in assay [3] it was 0.451 (inactive); in assay [4], -0.263 (inactive); in [5] it was 0.685 (inactive); in assay [11], 0.719 (inactive); in assay [13] it was -0.0878 (inactive). Further, the z-score in assay [14] was -0.231 (inactive); in assay [15] it was -0.738 (inactive); in assay [16] it was -1.39 (inactive); in assay [17] it was 0.674; in [18], -2 (inactive); in assay [19] it was -0.928 (inactive). Also, the z-score in assay [20] was -1.27.
